In PubChem BioAssay (NCATS):
Records with an inconclusive call do not appear. Calls of active or inactive are those of the source. Calls come from the whole dose curve; as a rule, active = well fitted curve in the direction sought with a large enough effect; inconclusive = small, poorly fitted or top-dose-only effect, or another doubt; inactive = no such curve, though single readings can be large; an effect the other way counts as inactive or inconclusive.

What was measured:
[1] = Quantitative High-Throughput drug screen in 47 multiple myeloma cell lines against the NCATS MIPE library collection: Delta47_JCRB cell viability assay (AID 1918925; note: nearly all actives have a fitted effect of over 45% in size)
In short: (§1)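 qHTS of the MIPE 4.0 collection: 500 myeloma cells/well, 48 h drug exposure at 37C in 5% CO2, then CellTiter-Glo for 5 min at room temperature before luminescence reading.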

[2] = Quantitative High-Throughput drug screen in 47 multiple myeloma cell lines against the NCATS MIPE library collection: ARP1_JJKsccF8 cell viability assay (AID 1918928; note: nearly all actives have a fitted effect of over 40% in size)
In short: (§2)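 Myeloma cells at 500 per well in 1536-well format treated with MIPE 4.0 library by pin transfer for 48 h at 37C, 5% CO2. Viability from ATP luminescence (CellTiter-Glo), normalized to DMSO (100%) and media-only (0%) wells.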

[3] = Quantitative High-Throughput drug screen in 47 multiple myeloma cell lines against the NCATS MIPE library collection: ARD_JJKsccE7 cell viability assay (AID 1918929)
In short: as §1

[4] = Quantitative High-Throughput drug screen in 47 multiple myeloma cell lines against the NCATS MIPE library collection: Karpas620_DSMZ cell viability assay (AID 1918959); note: nearly all actives have a fitted effect of over 30% in size
In short: (§3)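 Inhibition of cell viability is measured here. Each line was plated at 500 cells per well, treated with MIPE 4.0 drugs, kept 48 hours at 37C, then assayed for ATP content by CellTiter-Glo luminescence.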

[5] = Quantitative High-Throughput drug screen in 47 multiple myeloma cell lines against the NCATS MIPE library collection: KMM1_JCRB cell viability assay (AID 1918960); note: nearly all actives have a fitted effect of over 30% in size
In short: as §2

[6] = Quantitative High-Throughput drug screen in 47 multiple myeloma cell lines against the NCATS MIPE library collection: JIM3_ECACC cell viability assay (AID 1918963; note: nearly all actives have a fitted effect of over 35% in size)
In short: as §3

[7] = Quantitative High-Throughput drug screen in 47 multiple myeloma cell lines against the NCATS MIPE library collection: INA6_PLB cell viability assay (AID 1918965; note: nearly all actives have a fitted effect of over 55% in size)
In short: as §1

[8] = Quantitative High-Throughput drug screen in 47 multiple myeloma cell lines against the NCATS MIPE library collection: H1112_PLB cell viability assay (AID 1918967; note: nearly all actives have a fitted effect of over 30% in size)
In short: as §1

[9] = Quantitative High-Throughput drug screen in 47 multiple myeloma cell lines against the NCATS MIPE library collection: Karpas25_ECACC cell viability assay (AID 1918968; note: nearly all actives have a fitted effect of over 35% in size)
In short: as §1

[10] = Quantitative High-Throughput drug screen in 47 multiple myeloma cell lines against the NCATS MIPE library collection: KMS27_JCRB cell viability assay (AID 1918970); note: nearly all actives have a fitted effect of over 30% in size
In short: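 ATP-based viability (CellTiter-Glo luminescence) is measured in cells treated 48 h with approved and investigational drugs at 37 °C. Controls are DMSO-only wells for full viability and media-only wells for none.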

[11] = Quantitative High-Throughput drug screen in 47 multiple myeloma cell lines against the NCATS MIPE library collection: KMS12BM_JCRB cell viability assay (AID 1918971); note: nearly all actives have a fitted effect of over 35% in size
In short: as §3

[12] = Quantitative High-Throughput drug screen in 47 multiple myeloma cell lines against the NCATS MIPE library collection: KMS12PE_JCRB cell viability assay (AID 1918972); note: nearly all actives have a fitted effect of over 30% in size
In short: as §1

[13] = Quantitative High-Throughput drug screen in 47 multiple myeloma cell lines against the NCATS MIPE library collection: EJM_DSMZ cell viability assay (AID 1918926; note: nearly all actives have a fitted effect of over 30% in size)
In short: as §1

[14] = Quantitative High-Throughput drug screen in 47 multiple myeloma cell lines against the NCATS MIPE library collection: AMO1_DSMZ cell viability assay (AID 1918927; note: nearly all actives have a fitted effect of over 30% in size)
In short: as §1

[15] = Quantitative High-Throughput drug screen in 47 multiple myeloma cell lines against the NCATS MIPE library collection: Karpas417_ECACC cell viability assay (AID 1918961); conditions: Karpas417 myeloma viability, CellTiter-Glo ATP luminescence, 48 h; viability (% of DMSO): at 45.8 µM (top of the series)
In short: as §1

[16] = Quantitative High-Throughput drug screen in 47 multiple myeloma cell lines against the NCATS MIPE library collection: FR4_PLB cell viability assay (AID 1918924; note: nearly all actives have a fitted effect of over 35% in size)
In short: as §3

[17] = Quantitative High-Throughput drug screen in 47 multiple myeloma cell lines against the NCATS MIPE library collection: JIM1_ECACC cell viability assay (AID 1918964)
In short: as §1

[18] = Quantitative High-Throughput drug screen in 47 multiple myeloma cell lines against the NCATS MIPE library collection: JJN3_DSMZ cell viability assay (AID 1918966; note: nearly all actives have a fitted effect of over 50% in size)
In short: as §1

[19] = Quantitative High-Throughput drug screen in 47 multiple myeloma cell lines against the NCATS MIPE library collection: KHM11_PLB cell viability assay (AID 1918962); note: nearly all actives have a fitted effect of over 35% in size
In short: as §3
Potency is the fitted concentration of half-maximal effect.

Row | SMILES | Potency [1] | Potency [2] | Potency [3] | Potency [4] | Potency [5] | Potency [6] | Potency [7] | Potency [8] | Potency [9] | Potency [10] | Potency [11] | Potency [12] | Potency [13] | Potency [14] | Potency [15] | Potency [16] | Potency [17] | Potency [18] | Potency [19]
1 | N#Cc1c(O)c2c(-c3ccc(-c4ccccc4O)cc3)csc2[nH]c1=O | inactive | inactive | inactive | inactive | inactive | inactive | inactive | inactive | inactive | inactive | 5.26 µM (active) | inactive |  |  |  |  |  |  | 
2 | Cc1nc2ccc(CN(C)c3ccc(C(=O)N[C@@H](CCC(=O)O)C(=O)O)s3)cc2c(=O)[nH]1 |  | 0.0209 µM (active) |  | inactive |  | 0.0935 µM (active) | 0.0418 µM (active) | inactive | inactive | 0.264 µM (active) |  | 0.0662 µM (active) | inactive | 0.0662 µM (active) | inactive |  |  |  | 
3 | CN[C@H]1CCc2cc(OC)c(OC)c(OC)c2-c2ccc(OC)c(=O)cc21 | 0.001 µM (active) | 0.0015 µM (active) |  | inactive |  |  | 0.001 µM (active) |  | 0.0105 µM (active) |  | 0.0017 µM (active) |  |  |  | 0.059 µM (active) | inactive | inactive | 0.0187 µM (active) | 
4 | C=C1C(=CC=C2CCCC3(C)[C@@H]([C@H](C)C=CC=CC(O)(CC)CC)CC[C@@H]23)C[C@@H](O)C[C@@H]1O (stereo not given in full) |  | 20.9 µM (active) | 16.6 µM (active) | 20.9 µM (active) | 20.9 µM (active) |  |  | 23.5 µM (active) |  | 29.6 µM (active) | 20.9 µM (active) | 14.8 µM (active) | 18.7 µM (active) | 14.8 µM (active) |  |  | 16.6 µM (active) |  | 
5 | Cc1cc(Nc2cc(N3CCN(C)CC3)nc(Sc3ccc(NC(=O)C4CC4)cc3)n2)n[nH]1 | 3.72 µM (active) |  |  | 0.0332 µM (active) | 5.9 µM (active) | 5.26 µM (active) | 16.6 µM (active) |  | 18.7 µM (active) | 0.0118 µM (active) |  | 0.166 µM (active) | 14.8 µM (active) | 0.372 µM (active) | 7.43 µM (active) |  | 6.62 µM (active) |  | 1.32 µM (active)
6 | Cc1cccc(C=NNc2cc(N3CCOCC3)nc(OCCc3ccccn3)n2)c1 | 1.32 µM (active) |  | 1.05 µM (active) | 0.469 µM (active) |  | 2.35 µM (active) | 14.8 µM (active) |  | 13.2 µM (active) |  | 14.8 µM (active) | 0.332 µM (active) |  |  |  | 4.69 µM (active) | 0.935 µM (active) |  | 
7 | COc1cc(C(C)C)c2c(c1)S(=O)(=O)N(COc1cc(=O)n3cccc(OCCN4CCCCC4)c3n1)C2=O | 16.6 µM (active) |  |  | 20.9 µM (active) | 26.4 µM (active) | 18.7 µM (active) | 13.2 µM (active) | 14.8 µM (active) | 13.2 µM (active) | 18.7 µM (active) |  | 23.5 µM (active) | 18.7 µM (active) |  |  |  | 18.7 µM (active) | 5.26 µM (active) | 
8 | Nc1ccc(S(=O)(=O)Nc2ncccn2)cc1 |  |  | inactive | inactive |  | inactive | inactive |  | inactive | inactive | inactive | inactive | inactive |  |  |  |  |  | 
9 | CC(C)(C)c1cc(C(C)(C)C)c(NC(=O)c2c[nH]c3ccccc3c2=O)cc1O | inactive |  | inactive | inactive | inactive | inactive | inactive | inactive | inactive |  |  | inactive | inactive | inactive | inactive |  |  |  | inactive
10 | CCN1CCN(Cc2ccc(-c3cc4c(N[C@H](C)c5ccccc5)ncnc4[nH]3)cc2)CC1 |  |  | 0.0469 µM (active) | 0.0332 µM (active) | 0.0743 µM (active) | 0.469 µM (active) | 0.418 µM (active) |  | 2.09 µM (active) | 0.0166 µM (active) |  | 0.0469 µM (active) |  |  | 8.33 µM (active) |  |  |  | 
11 | CN1CCN(c2ccc3nc(-c4c(N)c5c(F)cccc5[nH]c4=O)[nH]c3c2)CC1 | 2.35 µM (active) | 20.9 µM (active) | 14.8 µM (active) | 8.33 µM (active) | 16.6 µM (active) | 13.2 µM (active) | 1.32 µM (active) | 7.43 µM (active) | 2.64 µM (active) | 7.43 µM (active) | 16.6 µM (active) | 5.9 µM (active) | 18.7 µM (active) | 11.8 µM (active) | 8.33 µM (active) |  |  | 20.9 µM (active) | 
12 | COc1cc(OC2CCN(C)CC2)ccc1Nc1ncc2c(n1)n(C1CCCC1)c(=O)n2C | 5.9 µM (active) | 16.6 µM (active) | 9.35 µM (active) | 23.5 µM (active) |  | 11.8 µM (active) | 3.72 µM (active) | 14.8 µM (active) | 6.62 µM (active) | 20.9 µM (active) | 9.35 µM (active) | 7.43 µM (active) |  | 11.8 µM (active) |  |  | 11.8 µM (active) |  | 6.62 µM (active)
